Screening data: PubChem, several laboratories
A selection: hits, their analogues and other compounds. The true share with any hit is near 4.4%.
TIM10 inh: inhibits growth of TIM10 yeast strain; inhibition, % at 10 µM; S. cerevisiae TIM10 strain growth, BacTiter-Glo luminescence, 24 h; hit rate 1.4% among 330,000; AID 463195;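 active = inhibition of 40% or more at the single tested concentration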;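 also: wild-type TIM10 isogenic control strain grown at permissive 25 °C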
SKKanGAS inh: blocks kanamycin growth of S. pyogenes SKKanGAS strain; BacTiter-Glo, 6 h; inhibition, % at 7.5 µM; hit rate 1.3% among 300,000;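 active = mean replicate score, as percent of positive control median, at least 50; inconclusive = mean below 50 but one replicate at or above 50; inactive = mean and every replicate below 50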;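 also: strain carries kanamycin resistance gene driven by streptokinase promoter and grows in 40 µg/ml kanamycin; loss of luminescence reflects streptokinase promoter inhibition or plain growth inhibition; 0% = median of DMSO wells and 100% = positive control at its reference dose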
tim23-1 inh: inhibits growth of tim23-1 mutant yeast | S. cerevisiae tim23-1 growth, BacTiter-Glo luminescence, 24 h | inhibition, % at 20 µM | hit rate 1.3% among 330,000 | AID 463212;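 active = growth inhibition of the mutant yeast at or above 50%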;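 also: temperature-sensitive mutant grown at 25 °C; plate controls were DMSO-treated mutant yeast for no effect and medium wells lacking yeast for full effect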
PfHsp90 yeast 2: reduces growth (ATP signal) of yeast expressing P. falciparum Hsp90. hit rate 0.32% among 310,000. S. cerevisiae expressing PfHsp90, BacTiter-Glo ATP, 48 h; yeast lacking PDR1 and PDR3 efflux regulators. AID 504621. inhibition, % at 9.4 µM;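 active = every replicate shows inhibition above about 80%, whatever the replicate mean, limit read from the data; inconclusive = mean inhibition reaches the set limit but some replicate falls short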;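 also: 0% = DMSO neutral controls and 100% = 20 µM radicicol positive controls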
tim10-1 inh: inhibits growth of tim10-1 mutant yeast; S. cerevisiae tim10-1 ts strain growth, BacTiter-Glo, 24 h; inhibition, % at 20 µM; hit rate 2.2% among 330,000; AID 463190;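 active = inhibition of at least 40%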;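 also: mutant grown at 25 °C; 0% = DMSO wells with yeast and 100% = wells holding no yeast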
tim23-1 conf: confirmation of tim23-1 mutant yeast growth inhibitors. hit rate 83% among 4,400. AID 463218. inhibition, % at 20 µM. S. cerevisiae tim23-1 growth, BacTiter-Glo luminescence, 24 h. shares compounds with tim23-1 inh;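 active = inhibition above about 39% in either of two replicate wells at 20 µM, limit read from the data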;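 also: temperature-sensitive tim23-1 mutant grown at 25 °C; 0% = DMSO wells with yeast and 100% = medium wells without yeast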
An asterisk follows results filed as active; ? = inconclusive; / = no result shown.

SMILES | TIM10 inh | SKKanGAS inh | tim23-1 inh | PfHsp90 yeast 2 | tim10-1 inh | tim23-1 conf
CC(/C=N/NC(=O)c1cccs1)=C\c1ccco1 | 23 | -9 | 64* | 3 | 6 | 71*
Cc1ccc(S(=O)(=O)NN=C2CC3CCC2(C)C3(C)C)cc1 (stereo unspecified) | / | / | / | -6 | / | /
O=C(Nc1ccc2ccccc2c1)c1ccc(Br)o1 | 20 | 2 | 56* | 8 | 18 | 52*
CCN(CC(=O)Nc1ccc(NC(C)=O)cc1)C(=O)CCCOc1ccc(C(C)(C)C)cc1 | 13 | 2 | 13 | / | 19 | /
Nc1c(N(Cc2ccccc2)C(=O)COc2ccc(F)cc2Cl)c(=O)[nH]c(=O)n1Cc1ccccc1 | 4 | / | -3 | 4 | 3 | /
CCOC(=O)C1=C(C)N=c2s/c(=C\c3ccncc3)c(=O)n2C1c1ccc2c(c1)OCO2 (stereo unspecified) | 23 | 0 | 53* | / | 40 | 49*
Cc1cccc(NC(=S)NC(=O)c2ccco2)c1C | 25 | -2 | 56* | 1 | 31 | 17
C=CCn1c(-c2cc(-c3ccc(C)cc3)nc3ccccc23)n[nH]c1=S | 40 | 3 | 60* | -84 | 33 | 53*
CCn1cc(Br)c(C(=O)Nc2ccc(Cl)cc2Cl)n1 | 20 | 7 | 94* | -28 | 39 | 38
COc1ccc(CNC(=S)Nc2ccccc2)cc1Cl | 29 | 2 | 65* | 2 | 14 | 35
CCN1CCN(C(=O)c2ccc(CS(=O)(=O)Cc3ccccc3C)o2)CC1 | 5 | 0 | -12 | -9 | -9 | /
O=Cc1cc(OCc2ccccc2)ccc1[B-](F)(F)F | / | / | / | 4 | / | /
O=C(/C=C/c1ccco1)Nc1scc(-c2ccccc2)c1C(=O)O | 9 | 14 | 55* | 49 | -11 | 46*
Cc1cccc(-c2n[nH]c(=S)n2/N=C/c2cccs2)c1 | 33 | 5 | 51* | / | 10 | 43*
COc1ccc(CC2=CC(=O)c3ccccc3C2=O)cc1 | 36 | 66* | 66* | 4 | 30 | 75*
CCCc1nc2nc(C)c(NS(=O)(=O)c3ccc(C4CCCCC4)cc3)c(=O)n2[nH]1 | 6 | 34 | 3 | -5 | -20 | /
CCOc1ccc(NC(=O)c2cccc(-n3cccc3)c2)cc1S(=O)(=O)N1CCOCC1 | -24 | / | 1 | 19 | 12 | /
CCN1CCN(c2cc(-c3ccccc3)nc3cc(-c4cccc(F)c4)nn23)CC1 | 25 | 20 | 53* | 13 | 26 | 33
O=C1/C(=C/c2cccs2)N=C(c2cccs2)N1Nc1ccccc1 | 30 | -5 | 57* | -8 | 23 | 51*
CCn1cc(Br)c(C(=O)Nc2ccc(F)c(Cl)c2)n1 | 27 | 0 | 53* | 8 | 28 | 44*
CCOc1cc(-c2nc3ccccc3s2)ccc1O | 27 | -6 | 59* | -32 | 35 | 37
N#C/C(=C\c1ccc(OC(F)F)cc1)C(=O)N1CCCCC1 | 25 | -5 | 62* | -8 | 33 | 44*
COc1ccccc1C(=O)NC(=O)COC(=O)Cn1[nH]c(=O)c2ccccc2c1=O | 9 | 5 | 0 | / | 4 | /
Cc1[nH]c(C)c(S(=O)(=O)Nc2cccc(Cl)c2C)c1C(=O)N1CCCC1 | 2 | 0 | -13 | 2 | -5 | /
COc1cc(/C=C2\SC(=S)N(CCC(=O)Nc3ccccc3)C2=O)cc(OC)c1OC | 12 | 15 | 28 | -23 | 17 | /
SMILES | TIM10 inh | SKKanGAS inh | tim23-1 inh | PfHsp90 yeast 2 | tim10-1 inh | tim23-1 conf
COc1cccc(/C=N/NC(=O)c2cc(C34CC5CC(CC(C5)C3)C4)[nH]n2)c1 | 10 | 7 | 66* | -6 | 9 | 41*
Cc1ccc(/C(N)=N/OC(=O)Oc2ccccc2)cc1 | 12 | 5 | -13 | 3 | 1 | /
Oc1ccccc1/C=N/NC(=S)NC1CC2CCC1C2 (stereo unspecified) | 5 | 70* | 66* | -50 | 28 | 37
O=C(CN1C(=O)C2CC=CCC2C1=O)Nc1nnc(SCc2c(Cl)cccc2Cl)s1 (stereo unspecified) | -15 | 26 | -22 | 7 | 18 | /
CC(C)C(=O)N1CCN(c2ccccc2NC(=O)c2ccc3c(c2)OCCO3)CC1 | / | / | / | -6 | / | /
Cc1ccccc1NC(=S)NC(=O)/C=C/c1ccco1 | 7 | 9 | 55* | 8 | 21 | 36
CCCCNC(=S)NNC(=O)c1cc(-c2ccncc2)nc2ccccc12 | 18 | 0 | 27 | -7 | 30 | /
O=C(/C=C/c1ccc(Cl)cc1)c1ccc([N+](=O)[O-])o1 | 34 | -6 | 60* | / | -2 | 10
COc1cccc(C(=O)Oc2cc3c4c(c2)C(C)=CC(C)(C)N4C(=O)C3=O)c1 | 29 | 18 | 63* | -117 | 28 | 70*
C#CCOCCOCCOCCNc1nc(N2CCN(C(=O)[C@H](CCCCN)n3cc([C@@H](N)[C@H](C)CC)nn3)CC2)nc(N2CCN(C(=O)[C@H](CCC(=O)O)n3cc([C@@H](N)CCSC)nn3)CC2)n1 | 3 | / | 6 | 11 | 3 | /
COc1ccc(NS(=O)(=O)c2ccc(C)cc2)c([N+](=O)[O-])c1 | 6 | -11 | 43 | -22 | 31 | /
CCOC(=O)C1=C(N)Oc2cc(O)ccc2C1c1ccc(F)cc1F (stereo unspecified) | 23 | 0 | 56* | 14 | 12 | 59*
COc1ccc(CN2CCN(C(=O)c3cccc4ccccc34)CC2)cc1Br | 4 | 4 | 50* | -12 | -7 | 19
Nc1nonc1C(=O)N/N=C\c1cc2c(cc1Cl)OCO2 | -29 | / | 1 | 2 | 5 | /
CC(C)CN(C(=O)C1CSC2(C)CCC(=O)N12)c1c(N)n(Cc2ccccc2)c(=O)[nH]c1=O (stereo unspecified) | -2 | -4 | -4 | -8 | -4 | /
CC(=O)Nc1ccc(S(=O)(=O)c2cc(O)ccc2O)cc1 | 0 | -2 | -1 | -11 | -14 | /
C=CCOc1ccc2c(OC)c3ccoc3nc2c1OC | 16 | -10 | 36 | 66 | 11 | /
CC(C)N(Cc1nc(-c2ccc3c(c2)OCO3)no1)Cc1nccn1C | 11 | -12 | 8 | 3 | 20 | /
O=C1OC(c2ccccc2)=N/C1=C\C=C\c1ccco1 | 31 | -24 | 82* | 5 | 32 | 81*
COc1ccccc1C1CC(=O)Oc2cc(C)c(Cl)c(C)c21 (stereo unspecified) | 11 | / | 52* | -6 | 30 | 41*
COc1cccc(NC(=S)NNC(=O)c2ccccc2OC(F)F)c1 | 12 | 1 | 15 | -4 | 31 | /
N=c1oc2ccc([N+](=O)[O-])cc2cc1C(=O)NCc1ccccc1 | 15 | -3 | 59* | -2 | 26 | 56*
COc1ccc(-c2noc(CCC(=O)N3CCN(c4ccccc4)CC3)n2)cc1 | -6 | / | 32 | 6 | 17 | /
CN1c2ccccc2C(=O)C(=C2SCCCS2)S1(=O)=O | 38 | -6 | 53* | 0 | 25 | 54*
O=C(O)c1cc(/C=C/c2ccc(N3CCOCC3)cc2)nc2ccccc12 | 17 | / | 52* | / | 32 | 41*
Clc1ccc2nc(-c3ccccc3)cn2c1 | 6 | 5 | 52* | 0 | -10 | 24
O=C(Nc1ccccc1C(=O)Nc1ccc(Br)cn1)c1ccccc1Cl | 18 | / | 52* | -29 | 37 | 54*
Cc1noc(C)c1CSCC(=O)Nc1ccccc1N1CCCC1 | / | / | / | -8 | / | /
COc1ccc(-c2csc(NC(=O)c3ccccc3Br)c2C(=O)O)cc1 | 18 | 27 | 64* | 34 | 16 | 73*
CCC(=O)Nc1ccc(NC(=O)C23CC4CC(CC(C4)C2)C3)cn1 | 25 | 1 | 28 | 23 | 33 | /
